From PubChem
Gal4-VP16 FLuc: counter-screen for ROR gamma inhibitors: Gal4-VP16 reporter; 3.5% of 310,000 active; Drosophila S2 Gal4-VP16 UAS-luciferase, luminescence, 20 h; Potency, µM (titrated, usually from 53.6 µM), inactives show at the highest dose activity, negative = inhibition, hits mostly inhibitors;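 also: Gal4-VP16 expression switched on by copper sulfate through the metallothionein promoter; potency is read from the fitted curve at half-maximal effect; % is scaled to controls: 0 for no effect and ±100 for the full control effect; nearly all actives have a fitted effect of over 50% in size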
CBFb-RUNX1 inh: inhibitors of human CBF-beta and RUNX1 interaction; Potency, µM (series often up to 59.8 µM), without a hit: top-dose activity, negative = inhibition, actives largely listed as inhibitors; AlphaScreen CBFb-His/RUNX1-biotin binding, biochemical; 230,000 tested, under 10 active; also: % of control where 0% means no effect
Target sequence (Q01196 whole entry, looked up): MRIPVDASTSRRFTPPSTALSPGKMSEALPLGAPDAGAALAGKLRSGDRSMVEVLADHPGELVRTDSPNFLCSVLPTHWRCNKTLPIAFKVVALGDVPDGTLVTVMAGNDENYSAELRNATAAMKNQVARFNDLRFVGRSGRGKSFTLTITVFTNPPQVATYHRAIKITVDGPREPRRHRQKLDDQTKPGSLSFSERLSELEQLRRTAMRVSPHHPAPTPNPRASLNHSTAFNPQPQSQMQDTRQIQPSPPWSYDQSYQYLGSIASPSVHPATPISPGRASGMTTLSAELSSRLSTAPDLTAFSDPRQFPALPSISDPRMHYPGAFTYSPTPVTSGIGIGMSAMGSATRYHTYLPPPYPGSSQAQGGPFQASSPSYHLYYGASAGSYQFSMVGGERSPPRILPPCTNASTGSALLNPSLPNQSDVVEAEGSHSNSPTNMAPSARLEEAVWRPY
Target sequence (Q13951 whole entry, looked up): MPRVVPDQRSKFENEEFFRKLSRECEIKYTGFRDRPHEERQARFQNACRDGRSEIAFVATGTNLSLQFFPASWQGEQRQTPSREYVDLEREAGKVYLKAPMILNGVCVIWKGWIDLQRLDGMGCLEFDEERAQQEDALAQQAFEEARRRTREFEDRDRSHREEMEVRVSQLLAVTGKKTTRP
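CBF-beta (His) and RUNX1 (biotin), 30 nM each; 20 min preassociation; + compound, 15 min; + beads 50 ng each (Ni, streptavidin), 90 min; RT; AlphaScreen read.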
RORgamma inh: blocks mouse ROR gamma transcriptional activity | P51450 | Drosophila S2 Gal4-RORgamma UAS-luciferase reporter, 20 h | Potency, µM (top dose mostly 53.6 µM), for the others: top-dose activity change, negative = inhibition, hits mostly inhibitors | 5.4% of 310,000 active; also: potency is read from the fitted curve at half-maximal effect; % is scaled to controls: 0 for no effect and ±100 for the full control effect; nearly all actives have a fitted effect of over 60% in size
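ROR gamma transcriptional activity was tracked as Gal4-UAS luciferase output in stably transfected Drosophila Schneider cells, with compound added 1 hr before 700 uM copper sulfate induction and a 20 hr ambient-temperature incubation.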
Six1-Eya2 blk: blocks human Six1 binding to Eya2; AlphaScreen GST-Six1/His-Eya2 binding, biochemical; active compounds read low; activity change, % (test concentration not listed); 0.56% of 360,000 active; AID 651725; in the data active = activity change below about -65%; inconclusive = mostly about -30% to -63%; also: % is scaled to controls: 0 for no effect and ±100 for the full control effect
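Six1/Eya2 binding was read as AlphaScreen signal after compounds were pinned into GST-Six1 plus His-tagged Eya2 (5X stock 250/500 nM) in pH 8.0 Tris/NaCl/TCEP buffer, beads added, then incubated 1 h, 37 C, dark.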
MBNL1 CUG block: inhibitors of human MBNL1 binding to CUG repeat RNA; Q9NR56; 0.036% of 280,000 active; Potency, µM (doses to about 57.5 µM), without a hit: top-dose activity change, negative = inhibition, hits mostly inhibitors; AID 2675; TR-FRET MBNL1-His/biotin-(CUG)12 binding, 665/545 ratio; active = well fitted inhibition curve with a large enough effect in the signal ratio, with a control signal flat, not every such curve was filed as active; inconclusive = small, poorly fitted or top-dose-only effect, or effect the other way, or a change in a side signal; inactive = no such curve, though single readings can be large or run the other way; the % refers to the signal ratio; also: potency is read from the fitted curve at half-maximal effect; % is scaled to controls: 0 for no effect and ±100 for the full control effect
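Compounds (final 92 nM to 58 uM) are added to His-tagged MBNL1 and biotin-(CUG)12, then terbium anti-His antibody and streptavidin-XL665 (5 nM final). After 60 min at room temperature, the 665/545 nm ratio is read.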
CtBP-E1A blk: blocks the CtBP interaction with E1A; AlphaScreen GST-E1A/His-CtBP binding, 1536-well; active compounds read low; activity change, % (no concentration beside the values); 0.49% of 340,000 active; in the data active = activity change below about -65%; inconclusive = mostly about -30% to -63%; also: % is scaled to controls: 0 for no effect and ±100 for the full control effect
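Steps: dispense buffer (Tris pH 8.0, NaCl 300 mM, TCEP 1 mM, BSA, Tween 20); add 5X protein mix (GST-E1A, His-CtBP, 125 nM each); pin 23 nL compound; 2 h at 37 °C, dark; add 5X beads (50 ug/mL); 1 h; read.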
An asterisk follows results filed as active; ? = inconclusive; nt = no result given; [ ] = another dose, or the depositor's remark. In the library only some 5.5% were active in any assay of this set; here they are far more common. Unless noted, calls follow the shape of the dose curve; as a rule, active = well fitted curve in the direction sought with a large enough effect; inconclusive = small, poorly fitted or top-dose-only effect, or another doubt; inactive = no such curve, though single readings can be large; an effect the other way counts as inactive or inconclusive.

SMILES	Gal4-VP16 FLuc	CBFb-RUNX1 inh	RORgamma inh	Six1-Eya2 blk	MBNL1 CUG block	CtBP-E1A blk
CCOc1cc(/C=N/Nc2ncnc(Cl)c2N)ccc1O	?	9%	20µM*	?	?	?
COc1ccc(-c2oc3ccccc3c(=O)c2OC(C)=O)cc1	?	15%	7.1µM*	8	19%	-2
COC(=O)[C@]1(C)N[C@H](CN(C)C(=O)Nc2ccc(C(F)(F)F)cc2)[C@@H]2C(=O)N(C)C(=O)[C@@H]21	nt	nt	nt	-1	nt	6
CNC(=O)NC(=O)C(C)OC(=O)c1c2c(nc3ccccc13)/C(=C/c1cccs1)CC2 (stereo unspecified)	0.13µM*	-10%	0.63µM*	10	4%	28
Nc1ncccc1C(=O)OCC(=O)N1CCN(S(=O)(=O)c2ccc(Cl)cc2)CC1	nt	nt	nt	-3	nt	nt
COc1ccc(CC(=O)NNC(=S)Nc2ccccc2)cc1Cl	3%	2%	?	-3	-13%	0
Cc1nc(Nc2ccccc2)sc1-c1ccccc1	11µM*	-4%	11µM*	-8	16%	-8
O=C(COC(=O)c1ccc2c(c1)OCCO2)NCCC1=CCCCC1	13%	7%	?	-71*	6%	-1
CC[C@H](C)[C@H](NC(=O)[C@@H]1CCCN1C(=O)[C@H](Cc1cnc[nH]1)NC(=O)[C@H](CCCCNC(=O)[C@H](CCCN=C(N)N)NC(=O)OCc1ccccc1)NC(=O)[C@H](Cc1ccc(O)cc1)NC(=O)c1cccnc1)C(=O)O	2%	7%	0%	nt	nt	nt
COc1ccccc1NC(=S)NCc1ccc(Cl)cc1	8.9µM*	nt	11µM*	-13	1%	?
CCn1ccnc1CN(C)C(=O)c1cc(COc2ccc(OC)c3ccccc23)on1	28µM*	nt	-81%	-17	?	-19
COc1cc(/C=C2\SC(=Nc3ccc(O)cc3)NC2=O)cc(OC)c1OC	-13%	6%	0%	-11	0%	-6
CCCN(Cc1ccccc1)C(=S)Nc1ccc(OCC)cc1	-22%	13%	10µM*	-2	-4%	-2
O=C(Nc1ccccc1Cl)c1cc(C2CCCN(C(=O)C3CCCCC3)C2)on1 (stereo unspecified)	nt	nt	nt	-3	nt	3
CC1CN(S(=O)(=O)c2cccc3cnccc23)CCN1 (stereo unspecified)	nt	8%	nt	nt	nt	nt
CC(/C=N/n1c(-c2ccc(Cl)cc2)n[nH]c1=S)=C\c1ccco1	4µM*	0%	3.2µM*	-22	20%	-14
COc1cccc2sc(Nc3nnc(-c4ccc(F)cc4)o3)nc12	5µM*	?	2.2µM*	-7	5%	2
Cc1ccccc1S(=O)(=O)NC(=O)C1(C)CCN1C(=O)CC(c1ccccc1)c1ccccc1 (stereo unspecified)	nt	nt	nt	1	nt	5
CC(C)Oc1cccc(C(=O)Nc2ncn[nH]2)c1	?	nt	16µM*	-8	0%	-10
CCCCNC(=O)NNC(=O)c1ccco1	-6%	6%	-10%	12	-8%	4
CCOC(=O)c1ccc(NC(=S)NC(=O)c2cncc(Br)c2)cc1	?	nt	2.2µM*	9	-3%	5
C=CCNC(=S)Nc1c(C(=O)OC)[nH]c2cc(OC)ccc12	?	1%	2.8µM*	-2	16%	nt
S=c1nn[nH]n1C12CC3CC(CC(C3)C1)C2	7.1µM*	0%	2.5µM*	20	0%	10
COCCNC(=S)N1CCC2CC1c1cc(-c3ccc4c(c3)OCO4)ccc12 (stereo unspecified)	nt	nt	nt	-21	nt	-16
O=C(c1ccccc1)[C@@H]1O[C@H]1c1ccc(-c2ccccc2)cc1	-2%	4%[21.7 µM]	22%	nt	nt	nt
SMILES	Gal4-VP16 FLuc	CBFb-RUNX1 inh	RORgamma inh	Six1-Eya2 blk	MBNL1 CUG block	CtBP-E1A blk
c1ccc(CCCc2nc(-c3ccccn3)no2)cc1	?	4%	2%	0	-5%	-3
COC(=O)COc1c(Cl)cc(Cl)c2ccc(C)nc12	22µM*	?	?	0	0%	4
COc1ccc(-c2[nH]n(-c3ccc([N+](=O)[O-])cc3)c(=O)c2C=NCCN2CCNCC2)cc1	?	2%	14µM*	nt	-7%	nt
S=C(Nc1cccc(Cl)c1)NC1CCCCC1	10µM*	4%	3.5µM*	2	-15%	5
COc1ccc(C(=O)Nc2nc3ccccc3[nH]2)cc1OC	10µM*	0%	11µM*	-10	?	-6
CN(C)c1ncc2nc(CCc3ccccc3)c(=O)n(C[C@H]3CCCO3)c2n1	13%	nt	?	nt	nt	nt
CC(NC(=O)c1cc2ccccc2oc1=O)c1ccccc1 (stereo unspecified)	-7%	nt	16%	-1	?	-9
Oc1cccc(C(Nc2nccs2)c2ccc3cccnc3c2O)c1 (stereo unspecified)	3.5µM*	?	1.4µM*	-83*	nt	-81*
C=CCNC(=S)Nc1ccc(OC(F)F)c(Cl)c1	?	8%	?	7	-2%	-16
COc1cc(/C=N\NC(=O)c2ccc(Cn3nc([N+](=O)[O-])c(Cl)c3C)o2)ccc1O	8%	-1%	-3%	-83*	?	-84*
CCCn1c(-c2ccc(F)cc2)nc2c(NCCCN3CCOCC3)nc(C)nc21	-1%	11%	-37%	nt	nt	nt
Cc1cc(NCCN2CCOCC2)n2nc(C)c(-c3ccc(Cl)cc3)c2n1	-15%	-7%	-38%	-3	-6%	-4
COc1ccc(CNCC(=O)Nc2cc(C)nn2-c2nc(C)cc(C)n2)cc1OC	-1%	7%	-12%	2	-11%	6
CCN(CC)C(=O)c1ccc2c(=O)n(Cc3ccc4c(c3)OCO4)c(=S)[nH]c2c1	?	nt	11µM*	-2	71%	nt
Cc1cc(C)n2c(NC3CCCC3)c(-c3cc4ccccc4o3)nc2n1	nt	nt	nt	3	nt	3
O=C(NCc1cccnc1)c1csc([C@@H]2C[C@H](O)[C@@H](CO)O2)n1	nt	nt	nt	-2	nt	-2
N#C/C(=C\c1ccco1)C(=O)NCc1ccccc1	10%	0%	36%	17	?	nt
COc1ccccc1C(=O)NC(=S)Nc1cccnc1Cl	?	nt	10µM*	-4	2%	8
Cc1ccccc1NC(=O)CSc1n[nH]c(-c2ccccn2)n1	nt	nt	nt	-92*	5%	-94*
